# Bioassay records from PubChem BioAssay.
# Fam108B counter – mouse Fam108B serine hydrolase inhibitors, primary screen, counter-screen for RBBP9 inhibitor project, biochemical, fluorescence polarization; recombinant Fam108B, FP-Rh probe fluorescence polarization; 300,000 compounds, 0.33% hits; AID 1947, 2009; inhibition, % at 9.51 µM;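 active means inhibition above the screen mean inhibition plus 3 SD, computed separately per campaign, cut at about 18% in these data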;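 further: inhibitors lower polarization as less probe binds the enzyme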
# PAD4 FP inh – human PAD4 inhibitors, primary screen, biochemical, fluorescence polarization, 1536-well format | Protein-arginine deiminase type-4 (Homo sapiens), Q9UM07 | recombinant PAD4, RCA probe fluorescence polarization | inhibition, % at 6.36 µM | 330,000 compounds, 0.41% hits | AID 485272, 2010;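 active means percent inhibition above a cutoff equal to the mean of all tested compounds plus 3 SD, cut at about 15% in these data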;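 further: 0% = PAD4 with RCA probe and DMSO and 100% = probe without PAD4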
# LYPLA1 counter – LYPLA1 inhibitors, primary screen, counter-screen for PME1 inhibitor project, biochemical, fluorescence polarization, FP-Rh probe ABPP; Acyl-protein thioesterase 1 (Homo sapiens), O75608; AID 2174, 2009; recombinant LYPLA1; 320,000 compounds, 0.16% hits; inhibition, % at 5.9 µM;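 active means inhibition above the mean of all tested compounds plus 3 SD, set per campaign, cut at about 14% in these data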;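 further: inhibitors block serine hydrolase probe labeling of LYPLA1 so polarization falls; 0% = enzyme with DMSO and 100% = wells lacking LYPLA1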
# Target sequence (O75608 whole entry, looked up): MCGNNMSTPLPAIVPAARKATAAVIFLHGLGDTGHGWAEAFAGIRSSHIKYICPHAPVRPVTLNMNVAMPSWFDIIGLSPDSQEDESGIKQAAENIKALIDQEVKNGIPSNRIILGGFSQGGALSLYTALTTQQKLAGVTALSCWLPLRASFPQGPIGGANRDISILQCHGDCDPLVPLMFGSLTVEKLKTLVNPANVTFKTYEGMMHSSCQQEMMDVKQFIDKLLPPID
# PME-1 primary – PME-1 inhibitors via competitive probe labeling, primary screen, biochemical, fluorescence polarization, FP-Rh probe, HTS; 320,000 compounds, 0.53% hits; AID 2130, 2009; Protein phosphatase methylesterase 1 (Homo sapiens), Q9Y570; recombinant PME-1; inhibition, % at 5.9 µM;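 active means inhibition above the campaign mean of all compounds plus 3 SD, cut at about 26% in these data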;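 further: competitive labeling of PME-1 active site by serine hydrolase directed probe; 0% = PME-1 with DMSO and 100% = wells lacking PME-1 enzyme; inhibitors block probe labeling so polarization falls and inhibition rises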
# GSTO1 inh – inhibitors of recombinant GSTO1, primary screen, counter-screen for RBBP9 inhibitor project, biochemical, fluorescence polarization. 300,000 compounds, 1.1% hits. AID 1974, 2009. inhibition, % at 5.96 µM. activity-based probe fluorescence polarization;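 active means inhibition above the campaign mean inhibition plus 3 SD, cut at about 35% in these data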;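 further: 0% = GSTO1-1 with DMSO and 100% = wells lacking GSTO1-1 enzyme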
# Target sequence (P78417 whole entry, looked up): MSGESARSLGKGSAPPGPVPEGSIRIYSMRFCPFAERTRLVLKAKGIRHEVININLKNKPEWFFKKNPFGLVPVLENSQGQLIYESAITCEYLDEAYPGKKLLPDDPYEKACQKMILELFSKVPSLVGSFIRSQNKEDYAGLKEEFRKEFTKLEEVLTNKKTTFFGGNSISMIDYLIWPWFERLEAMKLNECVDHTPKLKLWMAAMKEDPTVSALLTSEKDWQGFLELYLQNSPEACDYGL
# LYPLA2 inh – LYPLA2 inhibitors, primary screen, counter-screen for PME1 inhibitor project, biochemical, fluorescence polarization, FP-Rh probe ABPP | Acyl-protein thioesterase 2 (Homo sapiens), O95372 | recombinant LYPLA2 | inhibition, % at 5.9 µM | 320,000 compounds, 0.38% hits;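 active means inhibition above the screen-wide mean plus 3 SD, limit set per campaign, cut at about 26% in these data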;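 further: 0% = LYPLA2 with DMSO and 100% = wells lacking LYPLA2 enzyme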
# LYPLA1 conf – LYPLA1 inhibitors, retest, confirmation, counter-screen for PME1 inhibitor project, biochemical, fluorescence polarization, FP-Rh probe ABPP | shares compounds with LYPLA1 counter | recombinant LYPLA1 | inhibition, % at 5.9 µM | 480 compounds, 69% hits | AID 2233, 2010;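 active means mean inhibition across replicates above the hit cutoff set in the primary screen, cut at about 15% in these data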;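 further: loss of FP-Rh probe labeling of LYPLA1 seen as lower polarization; 0% = LYPLA1 with DMSO and 100% = wells lacking LYPLA1 enzyme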
# LYPLA2 conf – LYPLA2 inhibitors, retest, confirmation, counter-screen for PME1 inhibitor project, biochemical, fluorescence polarization, FP-Rh probe ABPP. shares compounds with LYPLA2 inh. recombinant LYPLA2. inhibition, % at 5.9 µM. 1,100 compounds, 72% hits. AID 2232, 2010;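 active means mean inhibition across replicates above the hit cutoff set in the primary screen, cut at about 26% in these data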;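 further: blocked labeling of the enzyme by serine hydrolase FP-Rh probe lowers polarization; 0% = enzyme with DMSO and 100% = wells lacking LYPLA2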
# LYPLA2 ABPP – LYPLA2 inhibitors in proteome, late-stage follow-up, gel-based competitive ABPP, fluorescence, assay provider. shares compounds with LYPLA2 inh. rhLYPLA2 in mouse brain proteome, gel ABPP FP-Rh. inhibition, % at 20 µM. 150 compounds, 30% hits. AID 652029, 2013;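 active means inhibition of LYPLA2 enzyme probe labeling above about 50%, limit read from the data; inactive means inhibition below that limit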;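 further: loss of FP-Rh probe labeling of the LYPLA2 gel band measured as band density; 0% = DMSO only control band and 100% = blank gel background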
# * hit, by the source's call; x = no result shown. Hits are enriched below; roughly 1.8% of the tested compounds scored in any of these assays.
SMILES,Fam108B counter,PAD4 FP inh,LYPLA1 counter,PME-1 primary,GSTO1 inh,LYPLA2 inh,LYPLA1 conf,LYPLA2 conf,others
CC(=O)N1CCN(c2ccc(NC(=S)NC(=O)c3ccc(C)c([N+](=O)[O-])c3)cc2)CC1,2,1,20*,2,7,43*,32*,56*,
CCCc1cc(=O)oc2cc(OCC(=O)NCCc3ccc(S(N)(=O)=O)cc3)ccc12,0,-2,6,1,5,13,x,x,
Cn1nc([N+](=O)[O-])c(C(C#N)c2ccccn2)c(Cl)c1=O (centres undefined),7,4,2,8,8,0,x,x,
CCN(C[C@H]1N[C@@](Cc2ccccc2)(C(=O)OC)[C@H]2C(=O)N(C)C(=O)[C@@H]12)C(=O)Nc1ccc(C(F)(F)F)cc1,x,-2,x,x,x,x,x,x,
COc1ccc(NC(=O)C2CCC(CNc3c(N4CCC(C)CC4)c(=O)c3=O)CC2)cc1OC (centres undefined),0,-4,24*,0,-7,6,26*,x,
COc1ccc(OCC(O)CN2CCC(CN3C(=O)c4cccc5cccc(c45)C3=O)CC2)cc1 (centres undefined),-3,1,20*,-3,25,69*,23*,69*,
COc1ccc2c(c1)C(=O)[C@H](O)[C@@H](c1ccc(OC)c(Br)c1)O2,0,-1,44*,19,5,93*,41*,93*,
COc1ccc(NC(=O)CN(C)C(=O)CSc2ccc(Br)cc2)cc1,x,-4,-1,7,x,8,x,x,
COc1ccc(C(=O)NC(=S)Nc2ccc(N3CCN(C(C)=O)CC3)cc2)cc1[N+](=O)[O-],0,-2,55*,1,-2,70*,63*,75*,
COCCn1c(=NC(=O)c2ccc(S(=O)(=O)N3CCOCC3)cc2)sc2cc(S(N)(=O)=O)ccc21,-4,4,17*,12,-3,15,27*,x,
O=[N+]([O-])c1ccc(N2CCC(=NOCc3ccc(Cl)cc3)CC2)cc1,-5,-4,58*,-2,-5,78*,70*,75*,
O=C(CSc1nnc(-c2ccccc2F)o1)Nc1ccc(N2CCOCC2)cc1,x,1,-3,-1,x,-1,x,x,
CCn1c2ccccc2c2nnc(SCc3ccc(C(=O)OC)o3)nc21,3,1,15*,4,-1,5,22*,x,
COc1ccc(COC(=O)c2cc(S(=O)(=O)N3CCCCC3)ccc2N2CCOCC2)cc1,-3,-3,2,9,-4,17,x,x,
COc1ccc(CCNC(=O)CN(c2ccccc2OC)S(C)(=O)=O)cc1OC,-2,-1,2,-3,-3,7,x,x,
COc1ccc(C2CC(c3cccs3)=NN2C(=O)c2ccccc2)cc1OC (centres undefined),-3,3,2,-8,-6,-2,x,x,
O=C1CSc2ccc(S(=O)(=O)N3CCN(c4ccccc4F)CC3)cc2N1,-7,-6,-10,2,-4,-12,x,x,
COc1ccc(CN2CCN(C(=O)Cn3nc(C(=O)O)c4ccccc4c3=O)CC2)cc1F,0,-1,17*,-1,1,57*,15*,63*,LYPLA2 ABPP=47
COc1cc(NC(=O)C2CCC(CNc3c(N4CCC(C)CC4)c(=O)c3=O)CC2)cc(OC)c1 (centres undefined),1,0,39*,3,-4,4,40*,x,
COc1cc(/C=N/NC(=O)c2ccc(Cn3cc([N+](=O)[O-])cn3)o2)cc(Br)c1O,0,-8,-2,0,-6,-3,x,x,
O=[N+]([O-])c1cccc(OCCCN2CCC(Cc3ccccc3)CC2)c1,0,-6,16*,3,3,32*,20*,x,
OCCN(CCO)c1ccc(C(c2ccccc2Cl)c2ccc(N(CCO)CCO)cc2Cl)c(Cl)c1,14,8,15*,15,5,14,17*,x,
COC(=O)[C@H](Cc1c[nH]c2ccccc12)NC(=O)CCCc1c[nH]c2ccccc12,5,-2,0,3,5,4,x,x,
CCC(=O)OCC(=O)[C@@]1(OC(=O)CC)[C@@H](C)C[C@H]2[C@@H]3CCC4=CC(=O)C=C[C@]4(C)[C@@]3(Cl)[C@@H](O)C[C@@]21C,-3,1,0,1,-5,0,x,x,
COCCCC1CCN(C(=O)CCc2nnc(CCCCc3ccccc3)o2)CC1,0,-3,17*,-2,11,8,17*,x,
SMILES,Fam108B counter,PAD4 FP inh,LYPLA1 counter,PME-1 primary,GSTO1 inh,LYPLA2 inh,LYPLA1 conf,LYPLA2 conf,others
COc1ccccc1-n1cc(C(=O)NCC(=O)NCc2ccc(F)cc2)c2ccccc2c1=O,4,3,0,6,-1,4,x,x,
CC(=O)c1ccc(N2CCN(C(=O)c3ccc(C(=O)c4ccccc4)cc3)CC2)cc1,x,1,21*,1,x,55*,36*,65*,
CC(NCC(=O)Nc1ccccc1C(=O)NC1CC1)c1cccc(C(F)(F)F)c1 (centres undefined),x,0,0,-6,x,2,x,x,
CC1Cc2cc(S(=O)(=O)N3CCCCC3)ccc2N1C(=O)C1CCC1 (centres undefined),-1,6,19*,5,-8,-1,24*,x,
CC1CN(Cc2cc(=O)oc3cc(O)c(Cl)cc23)CC(C)O1 (centres undefined),6,-4,16*,3,4,20,42*,x,
COc1ccc(C(=O)Nc2ccc3c(c2)C(=O)c2ccccc2C3=O)cc1OC,1,0,-3,-2,4,-1,x,x,
O=C(NCC1(N2CCCCC2)CCCCC1)C1CC(=O)N(c2ccc3c(c2)OCCO3)C1 (centres undefined),-3,0,0,1,-3,-4,x,x,
